Source: PubChem BioAssay (EPA / NIEHS)
Records with an inconclusive call do not appear. The source made the active and inactive calls. How the source made its calls, unless noted: active means hit-call score of the fitted dose curve at least 0.9, where 1 is the maximum; inconclusive means response in the unintended direction; inactive means score below 0.9.

Assays:
[1] = biological target: Retinoic acid receptor alpha (Homo sapiens) (UniProt P10276); assay: ATG_DR5_RAR_CIS: Attagene CIS-FACTORIAL HepG2 Assay for human Retinoic Acid Receptor Alpha (RARE), DR5 submotif (AID 2282934; active means hit-call score of the fitted dose curve at least 0.9, where 1 is the maximum; inactive means score below 0.9); details: HepG2 Attagene cis-factorial RARE DR5 reporter, mRNA; actives raise or lower the signal
Outline: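 Transfected HepG2 reporter cells are exposed to chemicals for 24 h. Then RNA is extracted and the DR5 element reporter transcript is measured by RT-PCR and capillary electrophoresis, with bidirectional curve fitting relative to DMSO.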

[2] = ATG_GRE_CIS: Attagene CIS-FACTORIAL HepG2 Assay for human Glucocorticoid Response Elements (GRE) (AID 2282947; active means hit-call score of the fitted dose curve at least 0.9, where 1 is the maximum; inactive means score below 0.9); details: HepG2 GRE cis-reporter, Attagene multiplex mRNA; actives raise or lower the signal
Outline: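 Cells (HepG2) bearing transfected cis-promoter reporter transcription units were treated with chemical for 24 hours. Reporter mRNA was measured via RT-PCR with capillary electrophoresis, and activity was fitted in both directions relative to DMSO.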

[3] = ATG_PPRE_CIS: Attagene CIS-FACTORIAL HepG2 Assay for human Peroxisome Proliferator-activated Response Element (PPRE) (AID 2282958; active means hit-call score of the fitted dose curve at least 0.9, where 1 is the maximum; inactive means score below 0.9); details: HepG2 PPRE cis-element reporter, Attagene transcription factor profiling; actives raise or lower the signal
Outline: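 Read-out: fluorescent reporter mRNA fragments resolved by capillary electrophoresis after RT-PCR. HepG2 cells carried transiently transfected PPRE-driven cis reporter constructs and were dosed for 24 h; gain or loss of signal fitted relative to DMSO.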

[4] = ATG_VDRE_CIS: Attagene CIS-FACTORIAL HepG2 Assay for human Vitamin D Receptor Element (VDRE) (AID 2282968; active means hit-call score of the fitted dose curve at least 0.9, where 1 is the maximum; inactive means score below 0.9); details: HepG2 VDRE cis-reporter transcription, actives raise or lower the signal
Outline: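 Steps: transfect HepG2 with multiple reporter transcription units; dose chemicals 24 h; isolate RNA; RT-PCR; label with 6-FAM primer extension; HpaI digest; capillary electrophoresis. Curves fitted both directions against DMSO.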

[5] = ATG_M_19_TRANS: Attagene TRANS-FACTORIAL HepG2 Assay for M19 Transcription Factor (Internal Marker) (AID 2282974); details: HepG2 Attagene TRANS-FACTORIAL M19 internal marker reporter
Outline: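 24 h chemical exposure of transiently transfected HepG2 (MRTU library). RNA → oligo(dT) RT → PCR → 6-FAM labelling → HpaI cut → CE fluorescence. Positive-direction fit vs DMSO baseline; background internal-marker readout.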

[6] = biological target: Glucocorticoid receptor (Homo sapiens) (UniProt P04150); assay: ATG_GR_TRANS: Attagene TRANS-FACTORIAL HepG2 Assay for human Glucocorticoid Receptor (GR) (AID 2282978); details: HepG2 Attagene TRANS GR reporter, mRNA transcription;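 further: activators score as hits since higher reporter transcript over DMSO is fitted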
Outline: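 Transient MRTU transfection of HepG2 (GAL4-UAS reporters, exogenous NR-GAL4 chimeras), 24 h dosing. Readout: reporter transcript via RT-PCR + capillary electrophoresis fluorescence. Positive direction vs DMSO baseline.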

[7] = biological target: Oxysterols receptor LXR-alpha (Homo sapiens) (UniProt Q13133); assay: ATG_LXRa_TRANS: Attagene TRANS-FACTORIAL HepG2 Assay for human Liver X Receptor alpha (LXRa) (AID 2282980); details: HepG2 Attagene TRANS reporter, LXRa transactivation
Outline: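 HepG2 cells transiently transfected with GAL4-UAS reporter units for chimeric NR-Gal4 proteins, exposed to chemicals for 24 h. Reporter mRNA quantified by RT-PCR and capillary electrophoresis; gain of signal fitted relative to DMSO.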

[8] = biological target: Oxysterols receptor LXR-beta (Homo sapiens) (UniProt P55055); assay: ATG_LXRb_TRANS: Attagene TRANS-FACTORIAL HepG2 Assay for human Liver X Receptor beta (LXRb) (AID 2282981); details: HepG2 Attagene TRANS GAL4-LXRb reporter, mRNA
Outline: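 Measures induction of a Gal4-driven reporter transcript in HepG2 cells expressing an exogenous LXRb-Gal4 fusion. Cells are exposed to compound for 24 h before RNA isolation and RT-PCR with capillary electrophoresis detection.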

[9] = ACEA_ER_AUC_viability: ACEA Biosciences xCELLigence Real-Time Cell Analysis on Estrogen Receptor Agonism for Viability (AID 2283782);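 further: hit means loss of impedance signal meaning reduced cell growth or viability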
Outline: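 Continuous-exposure impedance cell analysis uses T-47D cells in charcoal-stripped serum, eight 1:4 dilutions topping at 100 uM final, biological duplicate. Area under the growth curve at 80 h is fitted against DMSO baseline.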

[10] = biological target: human Peroxisome Proliferator-activated Receptor alpha (PPARa), PPARA (gene 5465) (UniProt Q07869); assay: ATG_PPARa_TRANS: Attagene TRANS-FACTORIAL HepG2 Assay for human Peroxisome Proliferator-activated Receptor alpha (PPARa) (AID 2283001);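 on AC50: potency for gain of reporter signal over DMSO so agonist or activator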
Outline: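 Cells (HepG2) are transfected with multiple reporter transcription units, exposed to chemical for 24 h, then total RNA is reverse-transcribed and amplified. Labelled products are quantified by capillary electrophoresis; induction is referenced to DMSO.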

[11] = biological target: human Peroxisome Proliferator-activated Receptor delta (PPARd), PPARD (gene 5467) (UniProt Q03181); assay: ATG_PPARd_TRANS: Attagene TRANS-FACTORIAL HepG2 Assay for human Peroxisome Proliferator-activated Receptor delta (PPARd) (AID 2283002)
Outline: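 Measured quantity: GAL4-UAS reporter transcript induction in HepG2 after 24 h chemical dosing, with NR-Gal4 chimeras supplied by transient transfection. Detection by RT-PCR and capillary electrophoresis; upward fit against DMSO.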

[12] = biological target: human Vitamin D Receptor (VDR), VDR (gene 7421) (UniProt P11473); assay: ATG_VDR_TRANS: Attagene TRANS-FACTORIAL HepG2 Assay for human Vitamin D Receptor (VDR) (AID 2283022)
Outline: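 HepG2 cells were transiently transfected with GAL4-UAS reporter units and a chimeric VDR-Gal4 construct, then dosed for 24 hours. Reporter mRNA was quantified by RT-PCR, fluorescent labeling, HpaI digestion and capillary electrophoresis; gain of signal analysed vs DMSO.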

[13] = biological target: Nuclear receptor subfamily 1 group I member 3 (Homo sapiens) (UniProt Q14994); assay: ATG_CAR_TRANS: Attagene TRANS-FACTORIAL HepG2 Assay for human Constitutive Androstane Receptor (CAR) (AID 2282969); details: HepG2 Attagene TRANS-FACTORIAL CAR reporter;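 further: activators raise reporter mRNA above DMSO so AC50 marks induction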
Outline: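 Steps: transient transfection of HepG2 with multiple GAL4-UAS reporter units; 24 h compound incubation; RNA isolation, RT-PCR, 6-FAM primer extension, HpaI digest; capillary electrophoresis. Gain-of-signal relative to DMSO negative control.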

[14] = biological target: Estrogen-related receptor gamma (Homo sapiens) (UniProt P62508); assay: ATG_ERRg_TRANS: Attagene TRANS-FACTORIAL HepG2 Assay for human Estrogen-Related Receptor gamma (ERRg) (AID 2282977); details: HepG2 Attagene TRANS reporter, ERRg transactivation;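 further: hits increase reporter signal over DMSO so potencies reflect activators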
Outline: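 Exogenous NR-Gal4 chimera activity measured as reporter transcript induction after 24 h in transiently transfected HepG2 cells. RNA reverse-transcribed, PCR-amplified, 6-FAM-labelled and resolved by capillary electrophoresis; increase over DMSO baseline.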

[15] = TOX21_p53_BLA_p3_viability: Viability Assessment in the Tox21 HCT-116 p53 Agonism Beta-lactamase Assay, Phase 3 (AID 2283593);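 further: cells exposed to compound for 16 h before reading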
Outline: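 HCT-116 cells (4000/well) rested 5 h at 37C, then got DMSO compounds by pin tool (217-fold dilution) for 16 h at 37C, 5% CO2. After the bla read, CellTiter-Glo was added and luminescence read at 30 min, room temperature.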

[16] = biological target: human RAR-related Orphan Receptor beta (RORb), RORB (gene 6096) (UniProt Q92753); assay: ATG_RORb_TRANS: Attagene TRANS-FACTORIAL HepG2 Assay for human RAR-related Orphan Receptor beta (RORb) (AID 2283010)
Outline: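 Read-out is reporter mRNA induction, quantified by RT-PCR with fluorescent capillary electrophoresis, 24 h post-dose in transiently transfected HepG2 expressing exogenous NR-Gal4 chimera. Activity fitted upward versus DMSO.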

[17] = ATG_PBREM_CIS: Attagene CIS-FACTORIAL HepG2 Assay for human Phenobarbital-responsive Enhancer Module (PBREM) (AID 2282955; active means hit-call score of the fitted dose curve at least 0.9, where 1 is the maximum; inactive means score below 0.9); details: HepG2 PBREM cis-reporter, Attagene multiplexed transcription; actives raise or lower the signal
Outline: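 Reporter mRNA read by RT-PCR, 6-FAM primer extension, HpaI digestion and capillary electrophoresis. Transfected HepG2 cells, 24 h compound exposure. Gain or loss of signal fitted bidirectionally relative to DMSO baseline.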

[18] = ATG_M_06_TRANS: Attagene TRANS-FACTORIAL HepG2 Assay for M06 Transcription Factor (Internal Marker) (AID 2282983); details: HepG2 Attagene TRANS M06 internal marker reporter
Outline: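 mRNA levels of a reporter transcript, quantified as FAM fluorescence on capillary electrophoresis, served as readout. HepG2 cells expressing exogenous GAL4-chimera reporter constructs were exposed for 24 h. Gain of signal over DMSO was evaluated.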

[19] = CCTE_Harrill_HTTr_Viability_MCF7: CCTE's 6-hour Cell Viability Assessment for the High-Throughput Transcriptomics (HTTr) Platform, in MCF-7 cells cultured in DMEM + 10% fetal bovine serum, Harrill Lab (AID 2284010; active means hit-call score of the fitted dose curve at least 0.9, where 1 is the maximum; inactive means score below 0.9)
Outline: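 Propidium iodide exclusion, imaged by high-content analysis, gauged viability after a six-hour exposure across eight concentrations. Cells were MCF-7 grown in DMEM with 10% fetal bovine serum; fits run in both directions against DMSO.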

[20] = CCTE_Harrill_HTTr_Apoptosis_MCF7: CCTE's 6-hour Apoptosis Assessment for the High-Throughput Transcriptomics (HTTr) Platform, in MCF-7 cells cultured in DMEM + 10% fetal bovine serum, Harrill Lab (AID 2284011; active means hit-call score of the fitted dose curve at least 0.9, where 1 is the maximum; inactive means score below 0.9)
Outline: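 MCF-7 cells in DMEM + 10% FBS exposed 6 h to chemicals over an eight-point dilution series. Caspase-3/7 activation imaged by high-content CellEvent Green staining; fitted bidirectionally versus DMSO.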

Chain of human Peroxisome Proliferator-activated Receptor delta (PPARd), PPARD (gene 5467) (Q03181 whole entry, looked up, the tested form may be a part): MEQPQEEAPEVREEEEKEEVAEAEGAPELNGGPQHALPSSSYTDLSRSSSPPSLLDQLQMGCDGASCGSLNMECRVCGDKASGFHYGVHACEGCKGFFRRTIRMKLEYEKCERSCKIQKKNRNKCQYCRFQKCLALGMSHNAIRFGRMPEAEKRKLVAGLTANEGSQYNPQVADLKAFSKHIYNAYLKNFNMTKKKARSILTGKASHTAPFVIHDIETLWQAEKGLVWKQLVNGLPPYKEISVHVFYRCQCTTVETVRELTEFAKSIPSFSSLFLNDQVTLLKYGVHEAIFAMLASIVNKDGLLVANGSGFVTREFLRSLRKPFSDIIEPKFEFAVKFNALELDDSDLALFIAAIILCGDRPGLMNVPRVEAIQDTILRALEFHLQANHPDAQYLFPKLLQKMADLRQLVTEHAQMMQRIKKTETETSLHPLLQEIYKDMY
Chain of Glucocorticoid receptor (Homo sapiens) (P04150 whole entry, looked up, the tested form may be a part): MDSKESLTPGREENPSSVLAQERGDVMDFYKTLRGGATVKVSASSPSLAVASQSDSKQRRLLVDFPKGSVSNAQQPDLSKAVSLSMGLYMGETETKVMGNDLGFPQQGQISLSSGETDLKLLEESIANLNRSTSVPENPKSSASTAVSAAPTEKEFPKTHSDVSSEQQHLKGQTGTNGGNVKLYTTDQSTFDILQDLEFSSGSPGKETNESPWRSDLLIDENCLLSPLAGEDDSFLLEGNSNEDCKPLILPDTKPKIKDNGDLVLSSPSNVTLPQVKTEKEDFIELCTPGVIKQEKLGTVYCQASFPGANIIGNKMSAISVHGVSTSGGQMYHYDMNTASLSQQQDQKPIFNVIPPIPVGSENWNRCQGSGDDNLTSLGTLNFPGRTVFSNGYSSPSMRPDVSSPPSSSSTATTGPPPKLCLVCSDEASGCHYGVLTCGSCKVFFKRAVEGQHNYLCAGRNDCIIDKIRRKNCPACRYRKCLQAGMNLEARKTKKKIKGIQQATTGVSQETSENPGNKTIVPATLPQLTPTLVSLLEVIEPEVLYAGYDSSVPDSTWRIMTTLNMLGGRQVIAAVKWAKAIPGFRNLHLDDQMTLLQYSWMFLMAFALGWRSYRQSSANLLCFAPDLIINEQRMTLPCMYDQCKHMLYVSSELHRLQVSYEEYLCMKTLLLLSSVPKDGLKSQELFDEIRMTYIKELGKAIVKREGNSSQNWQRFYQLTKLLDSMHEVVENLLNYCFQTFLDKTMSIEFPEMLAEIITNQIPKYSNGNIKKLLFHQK
Chain of Oxysterols receptor LXR-beta (Homo sapiens) (P55055 whole entry, looked up, the tested form may be a part): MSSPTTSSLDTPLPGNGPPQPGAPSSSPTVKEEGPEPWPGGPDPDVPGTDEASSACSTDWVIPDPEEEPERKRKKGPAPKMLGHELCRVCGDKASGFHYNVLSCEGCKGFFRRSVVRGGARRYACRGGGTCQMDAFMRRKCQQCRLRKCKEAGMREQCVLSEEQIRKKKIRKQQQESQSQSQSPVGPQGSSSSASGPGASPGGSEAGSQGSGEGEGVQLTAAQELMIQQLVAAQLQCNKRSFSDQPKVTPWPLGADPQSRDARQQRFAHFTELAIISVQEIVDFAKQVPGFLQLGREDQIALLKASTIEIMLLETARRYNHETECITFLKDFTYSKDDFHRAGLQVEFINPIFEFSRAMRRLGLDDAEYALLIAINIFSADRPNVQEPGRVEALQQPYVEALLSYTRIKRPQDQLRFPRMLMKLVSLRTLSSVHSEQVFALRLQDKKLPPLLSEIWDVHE
Chain of human Vitamin D Receptor (VDR), VDR (gene 7421) (P11473 whole entry, looked up, the tested form may be a part): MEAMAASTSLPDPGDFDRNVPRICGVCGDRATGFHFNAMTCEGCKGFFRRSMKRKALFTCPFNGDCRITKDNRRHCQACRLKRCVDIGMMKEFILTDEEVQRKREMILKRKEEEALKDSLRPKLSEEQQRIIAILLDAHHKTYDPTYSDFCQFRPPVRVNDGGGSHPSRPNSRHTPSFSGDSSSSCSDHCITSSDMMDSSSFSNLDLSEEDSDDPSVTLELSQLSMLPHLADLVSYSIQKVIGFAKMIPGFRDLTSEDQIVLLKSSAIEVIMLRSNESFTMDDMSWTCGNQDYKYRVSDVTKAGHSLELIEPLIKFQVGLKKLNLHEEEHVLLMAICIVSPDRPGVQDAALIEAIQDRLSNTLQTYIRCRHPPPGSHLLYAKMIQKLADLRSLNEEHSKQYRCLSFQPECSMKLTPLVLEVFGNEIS
Chain of Oxysterols receptor LXR-alpha (Homo sapiens) (Q13133 whole entry, looked up, the tested form may be a part): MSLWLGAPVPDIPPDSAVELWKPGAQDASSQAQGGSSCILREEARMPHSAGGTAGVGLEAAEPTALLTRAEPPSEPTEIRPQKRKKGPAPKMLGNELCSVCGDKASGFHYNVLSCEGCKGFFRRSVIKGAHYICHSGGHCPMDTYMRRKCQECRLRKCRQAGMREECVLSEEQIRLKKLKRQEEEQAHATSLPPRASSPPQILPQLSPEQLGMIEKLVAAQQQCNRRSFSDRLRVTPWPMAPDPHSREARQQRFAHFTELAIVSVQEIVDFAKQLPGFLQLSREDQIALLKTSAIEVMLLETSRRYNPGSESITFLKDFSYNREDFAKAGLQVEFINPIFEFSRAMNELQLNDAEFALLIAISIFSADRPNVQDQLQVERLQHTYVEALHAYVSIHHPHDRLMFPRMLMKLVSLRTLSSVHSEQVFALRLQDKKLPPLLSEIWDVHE
Chain of human RAR-related Orphan Receptor beta (RORb), RORB (gene 6096) (Q92753 whole entry, looked up, the tested form may be a part): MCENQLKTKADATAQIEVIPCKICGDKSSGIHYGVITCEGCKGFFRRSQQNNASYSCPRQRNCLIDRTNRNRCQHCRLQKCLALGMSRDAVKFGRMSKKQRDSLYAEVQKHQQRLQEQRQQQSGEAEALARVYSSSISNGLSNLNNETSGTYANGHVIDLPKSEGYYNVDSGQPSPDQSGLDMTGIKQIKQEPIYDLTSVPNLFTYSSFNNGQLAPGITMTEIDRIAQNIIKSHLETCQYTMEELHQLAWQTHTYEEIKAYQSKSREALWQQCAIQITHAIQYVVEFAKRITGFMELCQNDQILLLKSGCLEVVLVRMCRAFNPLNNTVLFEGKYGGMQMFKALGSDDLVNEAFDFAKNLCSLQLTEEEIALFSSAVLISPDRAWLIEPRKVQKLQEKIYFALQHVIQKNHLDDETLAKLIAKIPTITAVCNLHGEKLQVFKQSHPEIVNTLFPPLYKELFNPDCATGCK
Chain of human Peroxisome Proliferator-activated Receptor alpha (PPARa), PPARA (gene 5465) (Q07869 whole entry, looked up): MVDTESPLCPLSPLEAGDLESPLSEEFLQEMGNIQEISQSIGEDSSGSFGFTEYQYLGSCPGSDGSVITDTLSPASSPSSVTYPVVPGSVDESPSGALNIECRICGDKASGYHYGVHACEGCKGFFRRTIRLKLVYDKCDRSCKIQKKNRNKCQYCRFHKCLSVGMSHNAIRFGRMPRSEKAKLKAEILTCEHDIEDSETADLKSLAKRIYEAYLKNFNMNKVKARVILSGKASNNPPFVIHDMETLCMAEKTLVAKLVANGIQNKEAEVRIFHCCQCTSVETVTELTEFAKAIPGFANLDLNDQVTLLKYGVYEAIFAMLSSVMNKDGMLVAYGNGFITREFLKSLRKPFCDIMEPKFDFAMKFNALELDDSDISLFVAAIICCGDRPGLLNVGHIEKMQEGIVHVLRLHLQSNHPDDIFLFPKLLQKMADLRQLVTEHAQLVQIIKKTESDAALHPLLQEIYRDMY
Chain of Retinoic acid receptor alpha (Homo sapiens) (P10276 whole entry, looked up): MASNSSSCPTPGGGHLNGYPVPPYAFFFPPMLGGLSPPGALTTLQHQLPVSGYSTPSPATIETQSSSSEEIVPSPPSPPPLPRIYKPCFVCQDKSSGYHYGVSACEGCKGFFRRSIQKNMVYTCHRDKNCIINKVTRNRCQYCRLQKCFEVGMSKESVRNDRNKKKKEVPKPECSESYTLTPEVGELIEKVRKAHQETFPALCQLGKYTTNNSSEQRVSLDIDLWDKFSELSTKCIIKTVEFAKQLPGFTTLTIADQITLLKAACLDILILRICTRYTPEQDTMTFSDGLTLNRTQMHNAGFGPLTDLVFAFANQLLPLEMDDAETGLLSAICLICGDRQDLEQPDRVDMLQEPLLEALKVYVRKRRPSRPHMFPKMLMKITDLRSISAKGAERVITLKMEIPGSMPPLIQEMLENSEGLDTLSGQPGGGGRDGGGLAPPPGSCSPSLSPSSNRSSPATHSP
Chain of Estrogen-related receptor gamma (Homo sapiens) (P62508 whole entry, looked up, the tested form may be a part): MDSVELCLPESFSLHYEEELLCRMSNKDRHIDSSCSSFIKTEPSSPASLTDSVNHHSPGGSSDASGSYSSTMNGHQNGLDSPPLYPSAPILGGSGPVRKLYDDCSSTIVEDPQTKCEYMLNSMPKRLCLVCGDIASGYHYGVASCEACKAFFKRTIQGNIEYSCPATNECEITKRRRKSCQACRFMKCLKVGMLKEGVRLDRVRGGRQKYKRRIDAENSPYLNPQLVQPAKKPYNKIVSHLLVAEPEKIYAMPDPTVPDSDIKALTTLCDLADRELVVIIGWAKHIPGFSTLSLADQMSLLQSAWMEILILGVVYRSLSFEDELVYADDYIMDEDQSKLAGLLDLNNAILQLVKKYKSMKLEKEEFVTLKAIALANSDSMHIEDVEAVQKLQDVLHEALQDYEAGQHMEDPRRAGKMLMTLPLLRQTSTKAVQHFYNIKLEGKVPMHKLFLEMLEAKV
Chain of Nuclear receptor subfamily 1 group I member 3 (Homo sapiens) (Q14994 whole entry, looked up, the tested form may be a part): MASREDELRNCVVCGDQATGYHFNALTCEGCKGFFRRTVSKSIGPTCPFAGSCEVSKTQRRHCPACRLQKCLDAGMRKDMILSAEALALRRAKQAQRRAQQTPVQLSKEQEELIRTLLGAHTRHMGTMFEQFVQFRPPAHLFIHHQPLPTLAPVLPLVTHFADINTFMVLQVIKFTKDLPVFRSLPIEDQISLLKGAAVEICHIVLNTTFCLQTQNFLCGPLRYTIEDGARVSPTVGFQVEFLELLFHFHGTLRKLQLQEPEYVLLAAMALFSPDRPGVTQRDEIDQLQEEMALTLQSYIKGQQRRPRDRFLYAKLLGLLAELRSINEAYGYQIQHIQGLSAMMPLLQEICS

## CCCCCCCC#N
[1]
  outcome: inactive
[2]
  outcome: inactive
[3]
  outcome: inactive
[4]
  outcome: inactive
[5]
  outcome: inactive
[6]
  outcome: inactive
[7]
  outcome: inactive
[8]
  outcome: inactive
[9]
  outcome: inactive

## CCCCCCC1CCC(=O)O1 (centres undefined)
[1]
  outcome: inactive
[3]
  outcome: inactive
[5]
  outcome: inactive
[7]
  outcome: inactive
[8]
  outcome: inactive
[10]
  outcome: inactive
[11]
  outcome: inactive
[12]
  outcome: inactive

## CN(C)c1ccc(C(c2ccccc2)c2ccc(N(C)C)cc2)cc1
[13]
  outcome: inactive
[5]
  outcome: inactive
[14]
  outcome: inactive
[8]
  outcome: inactive
[15]
  outcome: inactive

## F[B-](F)(F)F
[4]
  outcome: inactive
[5]
  outcome: inactive
[7]
  outcome: inactive
[16]
  outcome: inactive
[9]
  outcome: inactive

## C=C1CC[C@H]2C[C@@H]1C2(C)C
[1]
  outcome: inactive
[3]
  outcome: inactive
[4]
  outcome: inactive
[7]
  outcome: inactive
[8]
  outcome: inactive
[11]
  outcome: inactive
[12]
  outcome: inactive
[9]
  outcome: inactive

## c1cc(N(CC2CO2)CC2CO2)ccc1Cc1ccc(N(CC2CO2)CC2CO2)cc1 (centres undefined)
[1]
  outcome: inactive
[2]
  outcome: inactive
[17]
  outcome: inactive
[3]
  outcome: inactive
[4]
  AC50: 3.66 µM (active)
[5]
  outcome: inactive
[6]
  outcome: inactive
[7]
  outcome: inactive
[11]
  outcome: inactive
[12]
  outcome: inactive
[15]
  outcome: inactive

## C[Si](C)(C)O[Si](C)(C)O[Si](C)(C)C
[3]
  outcome: inactive
[4]
  outcome: inactive
[5]
  outcome: inactive
[7]
  outcome: inactive
[18]
  outcome: inactive
[10]
  outcome: inactive
[11]
  outcome: inactive
[12]
  outcome: inactive
[15]
  outcome: inactive

## Nc1ccc(S(=O)(=O)Nc2cnc3ccccc3n2)cc1
[2]
  outcome: inactive
[7]
  outcome: inactive
[18]
  outcome: inactive
[12]
  outcome: inactive
[15]
  outcome: inactive
[9]
  outcome: inactive
[19]
  outcome: inactive
[20]
  outcome: inactive

## COc1c2occc2cc2ccc(=O)oc12
[1]
  outcome: inactive
[4]
  AC50: 53.7 µM (active)
[10]
  outcome: inactive
[11]
  outcome: inactive
[16]
  outcome: inactive
[15]
  outcome: inactive
[19]
  outcome: inactive
[20]
  outcome: inactive

## CC(C)(Oc1ccc(Cl)cc1)C(=O)O
[2]
  outcome: inactive
[3]
  outcome: inactive
[5]
  outcome: inactive
[7]
  outcome: inactive
[10]
  AC50: 29.8 µM (active)
[11]
  outcome: inactive
[12]
  outcome: inactive
[15]
  outcome: inactive
[19]
  outcome: inactive
[20]
  outcome: inactive

## COC(OC)C(C)c1ccccc1 (centres undefined)
[1]
  outcome: inactive
[3]
  outcome: inactive
[18]
  outcome: inactive
[11]
  outcome: inactive
[12]
  outcome: inactive
[9]
  AC50: 20.7 µM (active)

## CC(O)(P(=O)(O)O)P(=O)(O)O
[7]
  outcome: inactive
[18]
  outcome: inactive
[10]
  outcome: inactive

## Brc1ccc(Oc2ccc(Br)cc2)cc1
[1]
  outcome: inactive
[2]
  outcome: inactive
[17]
  outcome: inactive
[13]
  outcome: inactive
[5]
  outcome: inactive
[7]
  outcome: inactive
[11]
  outcome: inactive
[12]
  outcome: inactive
[15]
  outcome: inactive
[9]
  AC50: 65.4 µM (active)
[19]
  outcome: inactive
[20]
  outcome: inactive

## CC(C)n1c(/C=C/[C@@H](O)C[C@@H](O)CC(=O)O)c(-c2ccc(F)cc2)c2ccccc21
[3]
  AC50: 36.3 µM (active)
[5]
  outcome: inactive
[6]
  outcome: inactive
[7]
  outcome: inactive
[8]
  outcome: inactive
[18]
  outcome: inactive
[10]
  outcome: inactive
[11]
  outcome: inactive
[15]
  outcome: inactive
[19]
  outcome: inactive
[20]
  outcome: inactive

## O=C(Oc1ccccc1)c1ccccc1
[1]
  outcome: inactive
[17]
  outcome: inactive
[3]
  outcome: inactive
[5]
  outcome: inactive
[14]
  outcome: inactive
[8]
  outcome: inactive
[18]
  outcome: inactive
[11]
  outcome: inactive
[16]
  outcome: inactive
[19]
  outcome: inactive
[20]
  outcome: inactive
